Assay results reported in article PMC5540273 (PLoS ONE, 2017).

How the values were obtained:
Settings in all cases: concentration: 1 μM,replicates: in singlicate; n = 1
NEK11 = tested on: NEK11
NEK1 = tested on: NEK1
NEK2 = tested on: NEK2
NEK3 = tested on: NEK3
NEK4 = tested on: NEK4
NEK5 = tested on: NEK5
NEK6 = tested on: NEK6
NEK7 = tested on: NEK7
NEK9 = tested on: NEK9
NIK = tested on: T1, NIK
T1 construct: gene MAP3K14

NIM1 = tested on: T2, NIM1
T2 construct: gene MGC42105

NLK = tested on: NLK
OSR1 = tested on: T3, OSR1
T3 construct: gene OXSR1

PAK1 = tested on: PAK1
PAK2 = tested on: PAK2
PAK3 = tested on: PAK3
PAK4 = tested on: PAK4
PAK6 = tested on: PAK6
PAK7 = tested on: PAK7
PCTK1 = tested on: T4, PCTK1
T4 construct: gene CDK16
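Further: KINOMEscan kinase panel screen.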

Cl.Cl.NC[C@H](CC1CCCCC1)NC(=O)c1cc(Br)c(-c2ccnc3[nH]ccc23)s1 [GSK1581427]
%Inh (NEK11): 0%
%Inh (NEK1): 37%
%Inh (NEK2): 0%
%Inh (NEK3): 17%
%Inh (NEK4): 23%
%Inh (NEK5): 0%
%Inh (NEK6): 0%
%Inh (NEK7): 0%
%Inh (NEK9): 1%
%Inh (NIK): 38%
%Inh (NIM1): 22%
%Inh (NLK): 0%
%Inh (OSR1): 20%
%Inh (PAK1): 38%
%Inh (PAK2): 36%
%Inh (PAK3): 81%
%Inh (PAK4): 12%
%Inh (PAK6): 28%
%Inh (PAK7): 42%
%Inh (PCTK1): 3%

CCN(CC)CCCCNc1ncc2cc(-c3c(Cl)cccc3Cl)c(NC(=O)NC(C)(C)C)nc2n1
%Inh (NEK11): 0%
%Inh (NEK1): 43%
%Inh (NEK2): 11%
%Inh (NEK3): 29%
%Inh (NEK4): 0%
%Inh (NEK5): 0%
%Inh (NEK6): 38%
%Inh (NEK7): 0%
%Inh (NEK9): 0%
%Inh (NIK): 0%
%Inh (NIM1): 6%
%Inh (NLK): 81%
%Inh (OSR1): 0%
%Inh (PAK1): 18%
%Inh (PAK2): 2%
%Inh (PAK3): 7%
%Inh (PAK4): 0%
%Inh (PAK6): 0%
%Inh (PAK7): 16%
%Inh (PCTK1): 0%

C=CC(=O)Nc1cc2c(Nc3ccc(F)c(Cl)c3)ncnc2cc1OCCCN1CCOCC1 [GW781483]
%Inh (NEK11): 0%
%Inh (NEK1): 0%
%Inh (NEK2): 0%
%Inh (NEK3): 18%
%Inh (NEK4): 0%
%Inh (NEK5): 3%
%Inh (NEK6): 0%
%Inh (NEK7): 11%
%Inh (NEK9): 22%
%Inh (NIK): 6%
%Inh (NIM1): 36%
%Inh (NLK): 0%
%Inh (OSR1): 0%
%Inh (PAK1): 0%
%Inh (PAK2): 14%
%Inh (PAK3): 0%
%Inh (PAK4): 15%
%Inh (PAK6): 0%
%Inh (PAK7): 0%
%Inh (PCTK1): 1%

O=C(NCCNc1ccnc(NCc2ccc(F)cc2)n1)c1cc2ccccc2s1 [GSK1379944]
%Inh (NEK11): 0%
%Inh (NEK1): 0%
%Inh (NEK2): 4%
%Inh (NEK3): 11%
%Inh (NEK4): 19%
%Inh (NEK5): 85%
%Inh (NEK6): 0%
%Inh (NEK7): 0%
%Inh (NEK9): 0%
%Inh (NIK): 0%
%Inh (NIM1): 0%
%Inh (NLK): 88%
%Inh (OSR1): 11%
%Inh (PAK1): 15%
%Inh (PAK2): 20%
%Inh (PAK3): 0%
%Inh (PAK4): 0%
%Inh (PAK6): 57%
%Inh (PAK7): 0%
%Inh (PCTK1): 8%

CC(C)Nc1cc(-c2ccc3c(N)n[nH]c3c2)nc(N)n1 [GSK2221681]
%Inh (NEK11): 0%
%Inh (NEK1): 0%
%Inh (NEK2): 0%
%Inh (NEK3): 1%
%Inh (NEK4): 7%
%Inh (NEK5): 4%
%Inh (NEK6): 0%
%Inh (NEK7): 0%
%Inh (NEK9): 1%
%Inh (NIK): 0%
%Inh (NIM1): 0%
%Inh (NLK): 0%
%Inh (OSR1): 0%
%Inh (PAK1): 34%
%Inh (PAK2): 26%
%Inh (PAK3): 0%
%Inh (PAK4): 0%
%Inh (PAK6): 0%
%Inh (PAK7): 0%
%Inh (PCTK1): 0%

Cl.Cl.Nc1nc(-c2ccc3c(N)n[nH]c3c2)cc(N2CCCC(NC(=O)c3ccccc3)C2)n1 (stereo not shown) [GSK2286775]
%Inh (NEK11): 0%
%Inh (NEK1): 7%
%Inh (NEK2): 0%
%Inh (NEK3): 23%
%Inh (NEK4): 7%
%Inh (NEK5): 11%
%Inh (NEK6): 0%
%Inh (NEK7): 0%
%Inh (NEK9): 6%
%Inh (NIK): 0%
%Inh (NIM1): 2%
%Inh (NLK): 13%
%Inh (OSR1): 0%
%Inh (PAK1): 6%
%Inh (PAK2): 1%
%Inh (PAK3): 0%
%Inh (PAK4): 0%
%Inh (PAK6): 17%
%Inh (PAK7): 0%
%Inh (PCTK1): 5%

CN(C)CC(O)COc1ccc(Nc2nccc(-c3cnn4nc(N5CCOCC5)ccc34)n2)cc1 (stereo not shown) [GW767488]
%Inh (NEK11): 47%
%Inh (NEK1): 44%
%Inh (NEK2): 14%
%Inh (NEK3): 96.1%
%Inh (NEK4): 37%
%Inh (NEK5): 0%
%Inh (NEK6): 64%
%Inh (NEK7): 86%
%Inh (NEK9): 55%
%Inh (NIK): 0%
%Inh (NIM1): 51%
%Inh (NLK): 11%
%Inh (OSR1): 54%
%Inh (PAK1): 17%
%Inh (PAK2): 34%
%Inh (PAK3): 4%
%Inh (PAK4): 25%
%Inh (PAK6): 30%
%Inh (PAK7): 9%
%Inh (PCTK1): 97.6%

CCn1c(-c2nonc2N)nc2c(C#CC(C)(C)O)nc(OCCN)cc21.Cl.Cl [GSK902056]
%Inh (NEK11): 3%
%Inh (NEK1): 0%
%Inh (NEK2): 13%
%Inh (NEK3): 4%
%Inh (NEK4): 20%
%Inh (NEK5): 0%
%Inh (NEK6): 0%
%Inh (NEK7): 0%
%Inh (NEK9): 0%
%Inh (NIK): 63%
%Inh (NIM1): 10%
%Inh (NLK): 0%
%Inh (OSR1): 32%
%Inh (PAK1): 11%
%Inh (PAK2): 36%
%Inh (PAK3): 10%
%Inh (PAK4): 68%
%Inh (PAK6): 45%
%Inh (PAK7): 93.4%
%Inh (PCTK1): 2%
